# Test results published in publication PMC4336329 (PLoS ONE, 2015).
# The campaign covered roughly 310,000 compounds. About 14,000 (4.5%) showed an effect of 50% or more. The effect is printed as a negative number. What follows is part of a selection rich in strong results, with near analogues and random picks from the rest.
# Molecular target: human ether-à-go-go-related gene (hERG) potassium channel (human, UniProt Q12809)
# Assay: primary screen, population patch clamp on CHO cells stably expressing hERG; higher = less effect of the substance
# 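Note: peak tail current of the secondary pulse compared with the same well before compound.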
# human ether-à-go-go-related gene (hERG) potassium channel, sequence (Q12809 whole entry, looked up): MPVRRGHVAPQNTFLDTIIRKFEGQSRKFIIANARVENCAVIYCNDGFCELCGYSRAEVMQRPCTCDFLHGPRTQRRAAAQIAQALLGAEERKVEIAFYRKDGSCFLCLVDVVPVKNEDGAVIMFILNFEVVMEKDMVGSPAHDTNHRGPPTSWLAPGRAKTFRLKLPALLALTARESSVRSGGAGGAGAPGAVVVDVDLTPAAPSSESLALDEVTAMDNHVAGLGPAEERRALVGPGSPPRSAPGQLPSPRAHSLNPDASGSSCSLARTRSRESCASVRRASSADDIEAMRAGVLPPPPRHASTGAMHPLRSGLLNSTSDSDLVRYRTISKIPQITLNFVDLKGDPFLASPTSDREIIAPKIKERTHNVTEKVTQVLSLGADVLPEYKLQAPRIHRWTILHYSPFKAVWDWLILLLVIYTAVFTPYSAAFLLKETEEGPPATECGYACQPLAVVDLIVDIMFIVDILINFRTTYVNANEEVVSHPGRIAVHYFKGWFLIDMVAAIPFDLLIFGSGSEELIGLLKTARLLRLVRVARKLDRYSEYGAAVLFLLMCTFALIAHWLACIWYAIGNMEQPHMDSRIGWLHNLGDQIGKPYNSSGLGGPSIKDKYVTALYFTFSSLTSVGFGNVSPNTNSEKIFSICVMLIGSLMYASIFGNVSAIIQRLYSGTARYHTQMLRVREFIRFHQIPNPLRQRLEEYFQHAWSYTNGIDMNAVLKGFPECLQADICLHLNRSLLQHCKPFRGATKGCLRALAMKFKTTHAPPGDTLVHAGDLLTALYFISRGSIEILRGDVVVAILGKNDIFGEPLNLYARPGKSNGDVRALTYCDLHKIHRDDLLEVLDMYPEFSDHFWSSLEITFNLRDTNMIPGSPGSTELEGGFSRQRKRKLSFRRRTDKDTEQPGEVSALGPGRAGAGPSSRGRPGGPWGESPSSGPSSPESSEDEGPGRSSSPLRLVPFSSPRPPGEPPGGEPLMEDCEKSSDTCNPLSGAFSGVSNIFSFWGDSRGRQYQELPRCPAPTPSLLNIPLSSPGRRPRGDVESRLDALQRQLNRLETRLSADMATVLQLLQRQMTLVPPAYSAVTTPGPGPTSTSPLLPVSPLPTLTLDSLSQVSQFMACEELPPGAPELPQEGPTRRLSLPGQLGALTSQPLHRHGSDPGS
row,SMILES,"hERG current change (%, negative = inhibition) at 10uM"
1,CCCCN(CC(=O)NC(C)(C)C)C(=O)C(=O)Nc1ccc2c(c1)OCCO2,-0.704%
2,CCN(CC)S(=O)(=O)c1cccc(C(=O)OCC(=O)Nc2ccccc2OC(F)F)c1,-7.37%
3,Cc1ccc2[nH]c(-c3ccccc3)c(CN3CCCC3)c(=O)c2c1,-12.2%
4,O=C(NCc1ccc(Cl)cc1)C1CCN(S(=O)(=O)c2cc([N+](=O)[O-])ccc2Cl)CC1,-59%
5,Cc1[nH]c2ccccc2c1C(c1ccccn1)N1CCC(C(N)=O)CC1 (centres unmarked),-11.4%
6,Cc1ccc(NC(=S)NCC2CCN(C(C)c3ccccc3)C2)cc1C (centres unmarked),-44.6%
7,O=C(c1cc(-c2ccccc2)on1)N1CCCC1,9.39%
8,NC(=S)NNc1c(F)c(F)c(F)c(F)c1F,28.9%
9,O=C1c2ccccc2C2(c3ccccc3)NCCN12 (centres unmarked),5.86%
10,Cc1cc(C(=O)NCCCN2CCN(c3cc(Cl)ccc3C)CC2)n(-c2ccccc2)n1,-89.2%
11,CC(C)(C)c1ccc(-n2ncc3c2CCCC3NC(=O)c2csnn2)cc1 (centres unmarked),1.88%
12,CCCCn1c(SCC(=O)N2CCC(C)CC2)nc2ccsc2c1=O,-70.7%
13,Cc1ccc(C)c(C(C)NC(=O)c2ccncc2)c1 (centres unmarked),-7.4%
14,O=C(Nc1cc(=O)[nH]c2ncnn12)c1ccccc1F,11%
15,O=C(CN1CCN(c2ccccc2F)CC1)NCc1ccc(Cl)cc1,-19.1%
16,COc1ccccc1N1CCN(S(=O)(=O)c2ccccc2F)CC1,-23.3%
17,O=C(CSc1ncn[nH]1)Nc1ccc(Cl)c(Cl)c1,0.453%
18,COc1ccc(C2=NS(=O)(=O)N(C)C(C(=O)Nc3ccc(F)cc3F)=C2)cc1,10.1%
19,COc1ccc(N2CCN(c3ccc4nnc(CCC(=O)Nc5ccc(C)cc5)n4n3)CC2)cc1,-70.1%
20,O=C(CN(c1ccccc1)S(=O)(=O)c1ccccc1[N+](=O)[O-])Nc1ccccc1C(=O)N1CCOCC1,3.76%
21,O=C(CCc1nc2sc3c(c2c(=O)[nH]1)CCCC3)Nc1ccccc1Cl,7.93%
22,COc1ccccc1C(CNC(=O)c1cccc(NS(=O)(=O)c2ccc(C)c(F)c2)c1)N1CCCC1 (centres unmarked),-40.9%
23,CCOc1ccc(C(NC(=O)c2ccco2)c2ccc(OC)c(OC)c2)cc1 (centres unmarked),-39.9%

row,SMILES,"hERG current change (%, negative = inhibition) at 10uM"
1,CN(C)C/C=C(/c1ccc(Br)cc1)c1cccnc1.Cl,-71.5%
2,COc1ccccc1OCCNC(=O)C(=O)c1c[nH]c2ccccc12,5.02%
3,N#C/C(=C\c1ccco1)C(=O)NCc1ccccc1,4.87%
4,COCCCn1c(SCC(=O)Nc2ccc(C(C)=O)cc2)nc2ccccc2c1=O,-51.5%
5,COc1ccc(/C=C/CN2CCCC(C(=O)c3ccc(OC)c(F)c3)C2)cc1 (centres unmarked),-94.5%
6,O=C(C(=O)N1CCN(Cc2ccc3c(c2)OCO3)CC1)c1c[nH]c2ccccc12,-11.6%
7,O=C(Nc1ccc(Cl)cc1)c1cccc(S(=O)(=O)Nc2ccccn2)c1,-6.23%
8,Cc1ccccc1N1CC(O)(c2ccccc2)[N+]2=C1SCC2.[Br-] (centres unmarked),-19.5%
9,COC(=O)C1=NN(C(=O)c2ccc(C)cc2)C(O)(c2ccc(Cl)cc2)C1 (centres unmarked),-31.2%
10,COc1ccc(CN(C2CCCC2)S(=O)(=O)c2ccc(-n3cnnn3)cc2)cc1,-43.8%
11,O=C(NC(Cc1ccccc1)C(=O)O)/C(=C\c1cccc([N+](=O)[O-])c1)NC(=O)c1ccco1 (centres unmarked),28.4%
12,O=C(CN(Cc1ccccc1)S(=O)(=O)c1ccc(F)cc1)NCc1ccncc1,-52.3%
13,OCc1ccccc1CN1CCCCCC1,-9.62%
14,Cc1c(CN2CCc3c([nH]c4ccccc34)C2C2CCCCC2)cnn1C (centres unmarked),-38.7%
15,CC(C)CCn1c(N2CCC(C(N)=O)CC2)nc2c1c(=O)[nH]c(=O)n2C,11.1%
16,Cc1ccsc1CN(C)C(=O)c1cc(S(=O)(=O)N2CCOCC2)ccc1N1CCCC1,-40.5%
17,O=C1CC(N2CCN(c3nc4ccccc4s3)CC2)C(=O)N1Cc1cccs1 (centres unmarked),-62.3%
18,CCOc1ccc(CN2CCN(Cc3cccc4nonc34)CC2CCO)cc1 (centres unmarked),-77.1%
19,Cc1cnc(NC(=O)CSc2nc3ccccc3c(=O)[nH]2)s1,-7.72%
20,CCOc1ccc(NC(=O)NCC2CCN(c3ccc(OC)cc3)C2)cc1 (centres unmarked),-7.35%
21,COc1ccc(CNS(=O)(=O)c2cc(Br)cc3c2N(C(C)=O)C(C)C3)cc1 (centres unmarked),-40.9%
22,COc1cc(CN2CCN(C(C)C)C(CCO)C2)ccc1OCc1ccccc1 (centres unmarked),-55.2%
23,CC(C)(O)C#Cc1ccc(C(=O)N2CCN(c3ccc(F)cc3)CC2)cc1,-11.4%

row,SMILES,"hERG current change (%, negative = inhibition) at 10uM"
1,O=C(c1cc2sccc2n1Cc1ccccc1)N1CCN(c2nc3ccccc3s2)CC1,-17%
2,COc1ccc(CN(C)CCc2ccccn2)c(OC)c1OC.O=C(O)C(=O)O,-38.9%
3,COc1ccc(C2C(C(=O)OCC(=O)N3CCCCC3)CCC(=O)N2c2ccc(OC)cc2)cc1 (centres unmarked),-13.3%
4,O=C(N/N=C/c1cccc([N+](=O)[O-])c1O)C(O)(c1ccccc1)c1ccccc1,8.16%
5,N#CCCN(C(=O)COC(=O)COc1ccccc1Cc1ccccc1)c1ccccc1,15%
6,Cl.O=C(CCc1ccc(S(=O)(=O)N2CCOCC2)cc1)N1CCN(Cc2ccc3c(c2)OCO3)CC1,-34.3%
7,CC1CCN(S(=O)(=O)c2ccc3c(c2)N(CC(=O)NCCCN2CCCCC2)C(=O)CS3)CC1,-10.6%
8,CCOC(=O)c1sc(=NC(=O)c2ccc(OC(C)C)cc2)n(C)c1C,10.8%
9,COc1ccc(-c2cc(-c3ccccc3)nc3ncnn23)cc1,-56.4%
10,COc1cc(NC(=S)NC2CC2)c(OC)cc1Cl,-1.86%
11,CCOc1ccc(/C=N/NC(=O)c2c(C)n(C)c3ccc(OC)cc23)cc1,-5.78%
12,Cc1ccc(SCCSc2ncccn2)cc1,-2.38%
13,O=C(NCc1ccc(F)cc1)C1CCN(C(=O)Nc2ccc(F)cc2)CC1,-49.2%
14,O=C(NC1CCCC1)c1cc2c(=O)n3ccccc3nc2s1,-9.33%
15,CN(C)S(=O)(=O)c1ccc(N2CCCC2)c(C(=O)Nc2cccc(F)c2)c1,0.224%
16,O=C(Cc1ccc(F)cc1)Nc1c(C(=O)N2CCN(c3ncccn3)CC2)oc2ccccc12,-56%
17,COC(=O)c1ccccc1S(=O)(=O)Nc1ccc(OC)nc1,-0.17%
18,Cc1cc(C)cc(N(CC(=O)Nc2ccccc2-c2ccccc2)S(=O)(=O)c2ccccc2)c1,13.1%
19,O=C(N/N=C/c1ccc(Cl)cc1)c1nc2ccc([N+](=O)[O-])cc2c(=O)[nH]1,-27.3%
20,CC(C)N1CCC(N2CCN(CCCn3cccn3)CC2CCO)CC1 (centres unmarked),-28%
21,CN1CCNC(=O)C1CC(=O)N1CC=C(c2ccc(F)cc2)CC1 (centres unmarked),-3.88%
22,O=C(NCC(c1ccco1)N1CCc2ccccc2C1)c1ccc(F)cc1 (centres unmarked),-10.7%
23,Cc1ccc(NC(=O)C2CCN(S(=O)(=O)c3ccc4c(c3)CCCC(=O)N4)CC2)c(Br)c1,-5.9%

row,SMILES,"hERG current change (%, negative = inhibition) at 10uM"
1,O=C(CN1C(=O)/C(=C/c2ccc(C(F)(F)F)cc2)Sc2ccccc21)NCCCN1CCOCC1,-65.6%
2,COc1ccc(C(=O)COC(=O)CNC(=O)c2cccc(OC(F)F)c2)cc1,-64.6%
3,COC(=O)c1c(S(=O)(=O)NCc2ccccc2)sc(C(=O)O)c1C,6.81%
4,O=C(CN1C(=O)NC(Cc2c[nH]c3ccccc23)C1=O)Nc1ccccc1Br (centres unmarked),-15.4%
5,CC(O)C(O)C(O)C(O)C1NCCS1 (centres unmarked),6.81%
6,COc1ccccc1C(=O)NCc1ccc(-c2nc3ccccc3s2)cc1,-11%
7,O=C(O)CCN1CCc2ccccc21,9.02%
8,CC(=O)Nc1ccc(Nc2nc(C)nc3c2oc2ccccc23)cc1,13.4%
9,Cc1nc2ccc(NC(=O)CS(=O)(=O)c3ccc(F)cc3)cc2s1,-7.44%
10,CC(C)(CNc1ccc([N+](=O)[O-])cc1Cl)CNS(C)(=O)=O,-1.02%
11,CN(Cc1ccc(OC(F)F)cc1)C(=O)c1ccc2c(=O)n3c(nc2c1)CCC3,-33.3%
12,Cc1cc(NC(=O)CSc2nc(C3CCCCC3)nc3ccccc23)no1,18.9%
13,Cc1cc(NC(=O)Cn2nnc(-c3ccccc3N)n2)no1,11.8%
14,CCn1c(C)[n+](CCOCC[n+]2c(C)n(CC)c3cc(Cl)c(Cl)cc32)c2cc(Cl)c(Cl)cc21.[I-],6.82%
15,CC(=O)c1ccc(NC(=O)CN2CCC(C(=O)c3ccc(F)cc3)CC2)cc1,-22.9%
16,O=C(C1CCCCC1)N1CCC(CO)(Cc2ccccc2Cl)CC1,-15.3%
17,Nc1nc(-c2ccccc2)nc2sc3c(c12)CCCC3,11.7%
18,COc1ccc(S(=O)(=O)N(C)CC(=O)NCc2cccnc2)cc1,-31.8%
19,CN(C)S(=O)(=O)c1cccc(NC(=O)COC(=O)CNC(=O)c2cccc([N+](=O)[O-])c2)c1,-39.6%
20,Clc1ccc2c(c1)C(c1ccccc1Cl)=NCc1nnc(N3CCN(CCSc4ccccc4)CC3)n1-2.O.O=C(O)/C=C/C(=O)O,-66.5%
21,Cc1cc(N2CCC(C(=O)N3CCN(c4cccc(C)c4C)CC3)CC2)n2ncnc2n1,-68.7%
22,COCCNC(=S)N1CCC(c2nc(-c3ccc(F)cc3)no2)CC1,-18.9%
23,CCOC(=O)C1CCN(C(=O)COc2ccc(Cl)cc2Cl)CC1,-40.7%
